Records with an inconclusive call do not appear. Where a call stands in place of a potency, no number is given. Some structures have more than one record in an assay (separate samples or runs), and their calls can disagree. Calls of active or inactive are those of the source. Unless noted, calls come from the whole dose curve; as a rule, active = well fitted curve in the direction sought with a large enough effect; inconclusive = small, poorly fitted or top-dose-only effect, or another doubt; inactive = no such curve, though single readings can be large; an effect the other way counts as inactive or inconclusive.
Key:
[1] = molecular target: Thioredoxin reductase 1, cytoplasmic (Rattus norvegicus) (UniProt O89049); assay: qHTS Assay for Substrates of Mammalian Selenoprotein Thioredoxin Reductase 1 (TrxR1) (AID 488772);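 note: NADPH fluorescence in the first read after selenite addition and not the 8 min delta; series mostly up to about 57 µM; a drop in NADPH fluorescence below the no-compound background marks a TrxR1 substrate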
Summary of the method: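 Quantitative HTS in Tris-HCl buffer at pH 7.5 with EDTA and Tween-20, using rat TrxR1, 400 uM NADPH and 400 uM selenite (final). A fall in initial NADPH fluorescence relative to background marked substrate behaviour.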

[2] = molecular target: Thioredoxin reductase 1, cytoplasmic (Rattus norvegicus) (UniProt O89049); assay: qHTS Assay for Inhibitors of Mammalian Selenoprotein Thioredoxin Reductase 1 (TrxR1) (AID 488773); details: Potency: inhibition;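 note: drop in NADPH fluorescence over an 8 min run after selenite addition; series mostly up to about 57 µM; nearly all actives have a fitted effect of over 40% in size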
Summary of the method: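 Steps: enzyme (90 nM) plus NADPH (400 uM final), 5 min at ~22 deg C; compound added, 15 min; selenite (400 uM final) added; fluorescence followed for 8 min. Concentration-response curves derived from the normalized delta values.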

[3] = molecular target: Flap endonuclease 1 (Homo sapiens) (UniProt P39748); assay: qHTS Validation Assay for the Inhibitors of Human Flap endonuclease 1 (FEN1) (AID 488816)
Summary of the method: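 Human FEN1 (10 nM) preincubated 15 min at room temperature with compounds, then flap DNA substrate added at 50 nM final. Fluorescence read at 0 and 15 min; concentration-response fitted with four-parameter Hill equation.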

[4] = molecular target: M-phase phosphoprotein 8 (Homo sapiens) (UniProt Q99549); assay: qHTS Validation Assay for Inhibitors for MPP8 Chromodomain Interactions with Methylated Histone Tails (AID 488949); note: nearly all actives have a fitted effect of over 55% in size; note: potency is the fitted concentration of half-maximal effect
Summary of the method: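 AlphaScreen read-out: streptavidin donor and nickel chelate acceptor beads (final 10 ug/mL), 30 min in the dark at RT. Complex of 50 nM MPP8 and 50 nM b-H3(1-18)K9me3 peptide had been exposed to compounds for 30 min beforehand.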

[5] = molecular target: Chromobox protein homolog 1 (Homo sapiens) (UniProt P83916); assay: qHTS Validation Assay for Inhibitors of HP1-beta Chromodomain Interactions with Methylated Histone Tails (AID 488953); note: nearly all actives have a fitted effect of over 50% in size; note: potency is the fitted concentration of half-maximal effect
Summary of the method: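 HP1-beta (50 nM) was preincubated 30 min at room temperature with biotinylated H3(1-18)K9me3 peptide (50 nM) in PBS pH 7.4, 0.01% Tween-20, then with compounds 30 min. AlphaScreen signal was read after streptavidin donor/nickel chelate acceptor beads (10 ug/mL final).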

[6] = molecular target: Methanococcus maripaludis chaperonin (MmCpn) (UniProt Q6LX38); assay: High-Throughput Screening for Modulators of Cytosolic Chaperonin Activity: MmCpn Primary Screen (AID 488978);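 note: 50 nM MmCpn enzyme hydrolysing 30 µM ATP at 37 °C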
Summary of the method: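 ADP formation read by HTRF Transcreener, 665/590 nm emission after 320 nm excitation. Enzyme: archaeal chaperonin at 50 nM final; substrate ATP 30 uM final; 10 min, 37C, after 5 min compound preincubation at RT.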

[7] = molecular target: Transient receptor potential cation channel subfamily V member 1 (Homo sapiens) (UniProt Q8NER1); assay: HTS Assay for Compounds that Act as Enhancers of the Vanilloid Receptor 1 (AID 488979)
Summary of the method: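 TRPV1 cells loaded with Fluo-8 calcium dye; compound added and Ca2+ signal (ex 480/em 520 nm) followed 3 min, then capsaicin at EC20 added and read 2 more min to detect enhancement.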

[8] = molecular target: Thyrotropin receptor (Homo sapiens) (UniProt P16473); assay: qHTS Assay for Antagonists of the Thyroid Stimulating Hormone Receptor (AID 488980); note: series mostly up to about 58 µM
Summary of the method: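 TSHR-HEK293 cells; 70 uM RO 20-1724 PDE inhibitor; compound + EC80 TSH (4 nM final); anti-cAMP cryptate antibody/cAMP-d2 in lysis buffer, 30 min RT; HTRF 665/620 nm read.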

[9] = molecular target: D(1A) dopamine receptor (Homo sapiens) (UniProt P21728); assay: HTS Assay for Allosteric Agonists of the Human D1 Dopamine Receptor: Primary Screen for Agonists (AID 488981)
Summary of the method: (§1)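 Tetracycline-induced HEK293 Trex D1 cells with forced coupling to calcium, loaded with no-wash calcium dye; kinetic fluorescence read 180 s after compound addition for agonism, then a further 180 s after an EC20 dopamine challenge for potentiation.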

[10] = molecular target: D(1A) dopamine receptor (Homo sapiens) (UniProt P21728); assay: HTS Assay for Allosteric Agonists of the Human D1 Dopamine Receptor: Primary Screen for Potentiators (AID 488982)
Summary of the method: as §1

[11] = molecular target: D(1A) dopamine receptor (Homo sapiens) (UniProt P21728); assay: HTS Assay for Allosteric Agonists of the Human D1 Dopamine Receptor: Primary Screen for Antagonists (AID 488983);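 note: calcium flux response to an EC80 dopamine challenge measured with no-wash dye; nearly all actives have a fitted effect of over 65% in size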; note: potency is the fitted concentration of half-maximal effect
Summary of the method: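 Tetracycline-induced HEK293 T-REx cells expressing force-coupled D1 were plated overnight at 30 C, dye-loaded for calcium, and read kinetically. Compounds were pinned in, then an EC80 dopamine challenge followed after 180 s to reveal antagonism.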

[12] = Validation screen for small molecules that induce genotoxicity in human embryonic kidney (HEK293T) cells expressing luciferase-tagged ELG1 (AID 493106); note: potency is the fitted concentration of half-maximal effect
Summary of the method: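 HEK293T cells expressing luciferase-tagged ELG1 were exposed to compound or DMSO vehicle for 16 hr at 37 °C, 5% CO2. Genotoxic stress raises ELG1 levels, so increased luciferase signal after ONE-Glo addition and 30 min at room temperature marks hits.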

[13] = Nrf2 qHTS screen for inhibitors: Validation (AID 493153; active = well fitted inhibition curve with a large enough effect in the main read-out, with a control signal flat, not every such curve was filed as active); details: Potency: luciferase luminescence; viability change: measured here: cytotoxicity max response
Summary of the method: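 A549 cells carrying an ARE-driven firefly luciferase reporter, in 5% FBS OPTI-MEM, were treated with compounds in concentration-response for 18-24 h at 37°C. Viability was read by CellTiter-Fluor fluorescence, then Nrf2 activity by luciferase luminescence.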

[14] = qHTS for Inhibitors of Cell Surface uPA Generation: Validation Assay (AID 493164);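 note: RAW 264.7 macrophage cells exposed to compound for 18 h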
Summary of the method: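 RAW 264.7, 4000 cells/well, o/n plating; cpd 7-pt 1:5 dilution 2.45 nM–38.3 uM final; 18 h, 37 C/5% CO2; ATP-Lite, 5 s luminescence exposure.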

[15] = molecular target: Galactokinase (Homo sapiens) (UniProt P51570); assay: qHTS Validation Assay for Inhibitors of Human Galactokinase (GALK) (AID 493189)
Summary of the method: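 Luminescence from leftover ATP (Kinase-Glo Plus, 10 min) served as read-out after a 1 h room-temperature reaction of 5 nM GALK, 100 uM galactose and 35 uM ATP at pH8.0.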

[16] = Quantitative high throughput screen for delayed death inhibitors of the malarial parasite plastid, 48 hour incubation (AID 488752); note: nearly all actives have a fitted effect of over 65% in size; note: potency is the fitted concentration of half-maximal effect
Summary of the method: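 Erythrocytes infected with P. falciparum carrying an integrated firefly luciferase reporter (2% hematocrit, 0.1% parasitemia final) were exposed to compounds in RPMI 1640/0.5% Albumax for 48 h at 37 C, 5% CO2. Growth inhibition was scored as reduced luminescence.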

[17] = molecular target: ATPase family AAA domain-containing protein 5 (Homo sapiens) (UniProt Q96QE3); assay: Validation screen for small molecules that inhibit ELG1-dependent DNA repair in human embryonic kidney (HEK293T) cells expressing luciferase-tagged ELG1 (AID 493107);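 note: cells co-treated with the DNA-damaging agent 5-fluorouridine alongside compound; series mostly up to about 46 µM; inhibitors lower the ELG1-luciferase luminescence signal; nearly all actives have a fitted effect of over 70% in size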
Summary of the method: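 HEK293T cells expressing luciferase-tagged ELG1 were co-treated with 5-fluorouridine and compound or DMSO for 16 hr at 37 °C, 5% CO2. Luciferase activity was then read with ONE-Glo after 30 min at room temperature; suppressed signal indicates blocked ELG1 function.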

[18] = molecular target: Thyrotropin-releasing hormone receptor (Homo sapiens) (UniProt P34981); assay: qHTS for Small Molecule Agonists and Allosteric Enhancers of Human TRH Receptor: Validation Screen for Agonists (AID 493127;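 active = calcium activation more than 3 SD above the typical response in the agonist read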;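 note: intracellular calcium rise by fluo-8 fluorescence before TRH EC20 addition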); details: TRH receptor agonist cell assay; at 2 µM; stronger effect = higher value
Summary of the method: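 TRHR-expressing cells were plated overnight in serum-containing medium, then loaded with fluo-8 calcium dye at room temperature for 30 min–1.5 h. After a 10 s baseline, compound was pin-transferred and calcium fluorescence (ex 480/em 530) read kinetically for agonist response.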

[19] = molecular target: ATP-dependent 6-phosphofructokinase (Trypanosoma brucei brucei) (UniProt O15648); assay: qHTS Assay to Find Inhibitors of T. brucei phosphofructokinase: hit validation (AID 492961); note: series mostly up to about 51 µM
Summary of the method: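 Luminescence from ADP-Glo reports ADP generated as T. brucei PFK (1.25 nM) phosphorylates 0.5 mM fructose-6-phosphate using 0.1 mM ATP. Reactions ran 45 min at room temperature, pH 8.0.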

Sequence of Galactokinase (Homo sapiens) (P51570 whole entry, looked up): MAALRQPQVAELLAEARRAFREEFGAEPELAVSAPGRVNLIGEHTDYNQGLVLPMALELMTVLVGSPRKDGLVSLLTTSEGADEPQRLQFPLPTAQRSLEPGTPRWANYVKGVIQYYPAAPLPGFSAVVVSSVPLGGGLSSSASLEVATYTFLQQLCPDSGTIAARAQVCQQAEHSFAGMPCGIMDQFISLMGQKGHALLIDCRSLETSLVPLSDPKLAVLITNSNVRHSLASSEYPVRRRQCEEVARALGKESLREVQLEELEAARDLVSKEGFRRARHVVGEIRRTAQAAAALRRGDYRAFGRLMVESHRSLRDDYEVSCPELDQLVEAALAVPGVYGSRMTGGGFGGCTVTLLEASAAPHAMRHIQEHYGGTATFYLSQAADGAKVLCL
Sequence of Thyrotropin-releasing hormone receptor (Homo sapiens) (P34981 whole entry, looked up): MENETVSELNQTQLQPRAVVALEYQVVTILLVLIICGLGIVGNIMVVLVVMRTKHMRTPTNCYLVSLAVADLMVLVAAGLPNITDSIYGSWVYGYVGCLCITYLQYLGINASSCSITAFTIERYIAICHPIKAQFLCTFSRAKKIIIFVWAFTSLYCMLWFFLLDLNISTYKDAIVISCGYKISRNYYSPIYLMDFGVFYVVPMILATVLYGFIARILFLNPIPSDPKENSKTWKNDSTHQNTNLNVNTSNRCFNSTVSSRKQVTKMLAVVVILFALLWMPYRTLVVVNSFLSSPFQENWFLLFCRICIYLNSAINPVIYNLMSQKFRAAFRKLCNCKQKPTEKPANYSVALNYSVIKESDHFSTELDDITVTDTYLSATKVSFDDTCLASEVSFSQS
Sequence of Thioredoxin reductase 1, cytoplasmic (Rattus norvegicus) (O89049 whole entry, looked up): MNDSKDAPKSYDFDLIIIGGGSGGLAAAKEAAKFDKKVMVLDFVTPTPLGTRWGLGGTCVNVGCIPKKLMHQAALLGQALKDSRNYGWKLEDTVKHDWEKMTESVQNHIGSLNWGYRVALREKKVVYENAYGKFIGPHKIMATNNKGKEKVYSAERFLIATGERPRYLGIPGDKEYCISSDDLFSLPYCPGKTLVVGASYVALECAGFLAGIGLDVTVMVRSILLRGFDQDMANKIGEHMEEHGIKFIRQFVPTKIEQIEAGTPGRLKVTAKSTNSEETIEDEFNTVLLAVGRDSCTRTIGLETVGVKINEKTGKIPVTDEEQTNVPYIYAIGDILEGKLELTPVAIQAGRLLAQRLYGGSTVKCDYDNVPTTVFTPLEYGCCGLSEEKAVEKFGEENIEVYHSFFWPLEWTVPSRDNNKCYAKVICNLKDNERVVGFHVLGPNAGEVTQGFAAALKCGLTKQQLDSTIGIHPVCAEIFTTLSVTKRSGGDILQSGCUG
Sequence of M-phase phosphoprotein 8 (Homo sapiens) (Q99549 whole entry, looked up): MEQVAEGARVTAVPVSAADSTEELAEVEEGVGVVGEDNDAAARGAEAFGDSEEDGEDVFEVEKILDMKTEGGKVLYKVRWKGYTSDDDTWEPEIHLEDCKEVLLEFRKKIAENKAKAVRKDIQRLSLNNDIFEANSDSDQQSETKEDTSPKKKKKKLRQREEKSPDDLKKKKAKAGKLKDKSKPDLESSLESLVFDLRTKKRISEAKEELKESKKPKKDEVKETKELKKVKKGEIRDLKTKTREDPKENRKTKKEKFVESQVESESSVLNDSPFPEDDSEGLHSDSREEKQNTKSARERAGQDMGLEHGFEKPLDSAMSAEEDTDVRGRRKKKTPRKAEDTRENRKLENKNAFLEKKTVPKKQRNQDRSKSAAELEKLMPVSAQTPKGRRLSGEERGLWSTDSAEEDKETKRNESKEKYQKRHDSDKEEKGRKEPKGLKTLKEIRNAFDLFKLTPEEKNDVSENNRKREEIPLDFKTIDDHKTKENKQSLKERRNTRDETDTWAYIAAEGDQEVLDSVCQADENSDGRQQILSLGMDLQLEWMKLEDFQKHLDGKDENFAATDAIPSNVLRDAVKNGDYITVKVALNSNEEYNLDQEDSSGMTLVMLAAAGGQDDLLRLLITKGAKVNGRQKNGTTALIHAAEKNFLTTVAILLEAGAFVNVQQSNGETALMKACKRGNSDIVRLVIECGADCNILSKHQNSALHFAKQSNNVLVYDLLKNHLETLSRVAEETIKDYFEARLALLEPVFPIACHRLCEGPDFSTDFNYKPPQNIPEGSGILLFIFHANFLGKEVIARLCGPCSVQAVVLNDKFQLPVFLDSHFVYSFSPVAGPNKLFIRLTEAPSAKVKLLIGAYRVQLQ
Sequence of Methanococcus maripaludis chaperonin (MmCpn) (Q6LX38 1-543): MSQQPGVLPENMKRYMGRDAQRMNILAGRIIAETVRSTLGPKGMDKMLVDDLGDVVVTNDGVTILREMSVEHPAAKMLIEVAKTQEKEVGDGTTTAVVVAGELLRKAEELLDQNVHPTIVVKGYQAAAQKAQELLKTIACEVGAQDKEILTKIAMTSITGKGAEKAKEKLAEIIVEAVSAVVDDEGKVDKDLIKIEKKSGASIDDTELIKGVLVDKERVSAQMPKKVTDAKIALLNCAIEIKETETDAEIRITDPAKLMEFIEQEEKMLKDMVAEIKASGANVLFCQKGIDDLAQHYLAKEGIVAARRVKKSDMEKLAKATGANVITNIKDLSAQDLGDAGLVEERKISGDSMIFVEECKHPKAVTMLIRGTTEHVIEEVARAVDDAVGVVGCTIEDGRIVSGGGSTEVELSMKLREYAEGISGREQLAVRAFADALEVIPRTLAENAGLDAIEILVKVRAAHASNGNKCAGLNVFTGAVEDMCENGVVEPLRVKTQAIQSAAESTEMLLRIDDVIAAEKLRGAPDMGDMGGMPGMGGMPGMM
Sequence of Thyrotropin receptor (Homo sapiens) (P16473 whole entry, looked up): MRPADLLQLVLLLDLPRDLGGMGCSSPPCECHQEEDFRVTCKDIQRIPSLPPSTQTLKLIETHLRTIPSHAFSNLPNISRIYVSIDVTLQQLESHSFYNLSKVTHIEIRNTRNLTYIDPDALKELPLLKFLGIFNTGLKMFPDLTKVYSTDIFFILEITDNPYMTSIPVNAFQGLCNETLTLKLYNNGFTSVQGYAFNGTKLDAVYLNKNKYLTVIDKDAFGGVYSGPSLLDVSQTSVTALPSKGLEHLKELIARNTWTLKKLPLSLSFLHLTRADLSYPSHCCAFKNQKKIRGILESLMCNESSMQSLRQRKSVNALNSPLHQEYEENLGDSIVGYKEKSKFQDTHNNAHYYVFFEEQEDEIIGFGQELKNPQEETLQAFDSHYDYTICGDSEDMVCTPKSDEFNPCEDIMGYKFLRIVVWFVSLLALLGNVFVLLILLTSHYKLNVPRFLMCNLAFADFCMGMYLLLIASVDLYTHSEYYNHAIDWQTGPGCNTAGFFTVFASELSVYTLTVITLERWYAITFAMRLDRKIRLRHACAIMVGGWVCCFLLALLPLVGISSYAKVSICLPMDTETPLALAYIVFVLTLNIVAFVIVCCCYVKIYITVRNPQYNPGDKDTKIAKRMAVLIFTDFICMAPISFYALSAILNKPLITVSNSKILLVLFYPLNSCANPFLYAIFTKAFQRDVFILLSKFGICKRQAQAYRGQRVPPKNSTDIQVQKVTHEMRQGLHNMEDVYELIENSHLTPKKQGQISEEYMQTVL
Sequence of Flap endonuclease 1 (Homo sapiens) (P39748 whole entry, looked up): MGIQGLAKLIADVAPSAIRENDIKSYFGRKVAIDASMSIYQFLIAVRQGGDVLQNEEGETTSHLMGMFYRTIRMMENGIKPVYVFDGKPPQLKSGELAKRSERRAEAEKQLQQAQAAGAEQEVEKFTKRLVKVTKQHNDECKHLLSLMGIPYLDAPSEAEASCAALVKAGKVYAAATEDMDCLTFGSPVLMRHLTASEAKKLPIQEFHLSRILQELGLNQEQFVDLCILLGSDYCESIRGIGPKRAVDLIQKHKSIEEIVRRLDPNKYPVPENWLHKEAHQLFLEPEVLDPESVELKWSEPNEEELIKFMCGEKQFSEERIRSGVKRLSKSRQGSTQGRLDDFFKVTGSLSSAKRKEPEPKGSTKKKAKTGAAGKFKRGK
Sequence of Transient receptor potential cation channel subfamily V member 1 (Homo sapiens) (Q8NER1 whole entry, looked up): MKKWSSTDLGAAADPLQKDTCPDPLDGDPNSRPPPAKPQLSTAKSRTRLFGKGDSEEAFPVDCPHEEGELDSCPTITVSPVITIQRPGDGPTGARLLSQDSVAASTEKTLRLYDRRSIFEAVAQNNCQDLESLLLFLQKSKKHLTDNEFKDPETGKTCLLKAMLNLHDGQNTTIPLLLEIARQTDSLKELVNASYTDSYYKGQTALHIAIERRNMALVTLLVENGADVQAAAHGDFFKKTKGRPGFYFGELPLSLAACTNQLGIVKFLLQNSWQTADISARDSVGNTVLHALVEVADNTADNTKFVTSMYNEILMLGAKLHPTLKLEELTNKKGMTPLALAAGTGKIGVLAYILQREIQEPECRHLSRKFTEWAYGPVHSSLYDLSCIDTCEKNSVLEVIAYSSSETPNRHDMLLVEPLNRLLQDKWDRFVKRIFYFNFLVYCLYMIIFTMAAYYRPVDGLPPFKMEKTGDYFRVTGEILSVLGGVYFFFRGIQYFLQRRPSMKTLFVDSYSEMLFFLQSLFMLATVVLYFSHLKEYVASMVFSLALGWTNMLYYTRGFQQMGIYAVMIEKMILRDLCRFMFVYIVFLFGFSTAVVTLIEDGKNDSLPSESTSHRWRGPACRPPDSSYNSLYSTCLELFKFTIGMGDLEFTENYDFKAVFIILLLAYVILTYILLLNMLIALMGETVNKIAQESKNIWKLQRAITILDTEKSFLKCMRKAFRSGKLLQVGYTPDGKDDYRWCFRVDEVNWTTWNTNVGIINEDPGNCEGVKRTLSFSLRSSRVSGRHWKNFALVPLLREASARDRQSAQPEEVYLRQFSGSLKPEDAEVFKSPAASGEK
Sequence of Chromobox protein homolog 1 (Homo sapiens) (P83916 whole entry, looked up): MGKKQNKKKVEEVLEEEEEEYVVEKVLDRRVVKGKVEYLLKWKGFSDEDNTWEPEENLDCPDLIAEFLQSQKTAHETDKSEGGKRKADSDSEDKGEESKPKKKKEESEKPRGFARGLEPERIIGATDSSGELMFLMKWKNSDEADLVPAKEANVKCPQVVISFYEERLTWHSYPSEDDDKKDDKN

SMILES	outcome [1]	Potency [2]	Potency [3]	Potency [4]	Potency [5]	outcome [6]	outcome [7]	outcome [8]	Potency [9]	Potency [10]	Potency [11]	Potency [12]	Potency [13]	viability change [13] [%]	outcome [14]	Potency [15]	Potency [16]	Potency [17]	activation [18]	Potency [19]
O=c1c(-c2ccc(O)cc2)coc2cc(O)cc(O)c12	inactive	inactive	inactive	inactive	inactive	inactive	inactive	inactive	inactive	inactive	inactive	9.2 µM (active)	inactive	-6.66	inactive	inactive	–	–	–	–
CCCNCC(O)COc1ccccc1C(=O)CCc1ccccc1 (configuration not stated)	inactive	inactive	inactive	–	inactive	inactive	–	inactive	inactive	inactive	10 µM (active)	inactive	–	–	inactive	inactive	2.33 µM (active)	inactive	4% (inactive)	–
CN1CCN2c3ccccc3Cc3ccccc3C2C1 (configuration not stated)	inactive	inactive	–	inactive	–	inactive	inactive	inactive	inactive	inactive	–	inactive	inactive	-3.01	–	–	inactive	–	-4.88% (inactive)	–
Nc1ccn([C@H]2CC[C@@H](CO)O2)c(=O)n1	inactive	–	inactive	inactive	inactive	inactive	inactive	inactive	inactive	inactive	inactive	inactive	–	–	inactive	inactive	inactive	–	0.938% (inactive)	–
Clc1ccc2nsnc2c1NC1=NCCN1	inactive	inactive	inactive	inactive	inactive	inactive	–	–	inactive	inactive	inactive	inactive	inactive	-2.06	inactive	–	–	–	–	inactive
CCN1CCCC1CNC(=O)c1cc(S(=O)(=O)CC)c(N)cc1OC (configuration not stated)	inactive	inactive	inactive	inactive	inactive	inactive	–	–	inactive	inactive	inactive	inactive	–	–	inactive	–	–	–	–	–
CN(CCOc1ccc(NS(C)(=O)=O)cc1)CCc1ccc(NS(C)(=O)=O)cc1	–	–	–	–	–	–	–	–	–	–	–	–	–	–	–	–	–	–	–	inactive
COc1cc2nc(N3CCN(C(=O)c4ccco4)CC3)nc(N)c2cc1OC	inactive	inactive	–	–	inactive	inactive	–	inactive	inactive	inactive	inactive	–	inactive	-4.77	inactive	–	–	–	–	–
CN(C)CCC=C1c2ccccc2C=Cc2ccccc21	inactive	inactive	inactive	inactive	inactive	inactive	–	inactive	inactive	inactive	1 µM (active)	inactive	inactive	1.79	inactive	inactive	–	–	1.69% (inactive)	inactive
COc1ccc(CCN(C)CCCC(C#N)(c2ccc(OC)c(OC)c2)C(C)C)cc1OC (configuration not stated)	–	–	–	–	–	inactive	–	inactive	inactive	inactive	inactive	–	–	–	inactive	–	–	–	7.06% (inactive)	–
CC1(CN2CCC(n3c(=O)[nH]c4ccccc43)CC2)OCc2ccccc2-n2cccc21 (configuration not stated)	–	–	–	–	–	–	–	–	–	–	–	–	–	–	–	–	–	–	–	inactive
Fc1ccc([C@@H]2CCNC[C@H]2COc2ccc3c(c2)OCO3)cc1	inactive	inactive	inactive	35.5 µM (active)	–	inactive	–	inactive	–	inactive	inactive	inactive	–	–	inactive	inactive	–	–	7.94% (inactive)	–
CN(C)C(=O)C(CCN1CCC(O)(c2ccc(Cl)cc2)CC1)(c1ccccc1)c1ccccc1	inactive	inactive	–	–	–	inactive	–	–	inactive	inactive	inactive	–	–	–	inactive	inactive	–	–	17% (inactive)	–
O=c1c(O)c(-c2ccc(O)c(O)c2)oc2cc(O)cc(O)c12	inactive	inactive	–	–	–	inactive	inactive	inactive	inactive	–	–	inactive	inactive	-9.26	inactive	inactive	–	–	0.938% (inactive)	inactive
CCOC(=O)Nc1ccc(NCc2ccc(F)cc2)nc1N	inactive	–	–	39.8 µM (active) and inactive	–	inactive	inactive	inactive	inactive	inactive	inactive	inactive	–	–	inactive	–	–	–	–	inactive
Cn1ccc2cc3c(cc21)CCN3C(=O)Nc1cccnc1	inactive	inactive	–	39.8 µM (active) and inactive	39.8 µM (active)	inactive	inactive	inactive	inactive	inactive	–	–	inactive	-2.16	inactive	inactive	–	inactive	0.875% (inactive)	–
O=C(c1ccc(OCCN2CCCCC2)cc1)c1c(-c2ccc(O)cc2)sc2cc(O)ccc12	inactive	inactive	inactive	20 µM (active)	31.6 µM (active)	inactive	–	–	inactive	–	inactive	inactive	–	–	inactive	inactive	–	–	–	–

Reference: PubChem BioAssay (NCATS)
